Calls of active or inactive are those of the source.
test: forskolin-driven CRE-LacZ activity in PC12 – cell-based, CRE-LacZ reporter, forskolin-stimulated, primary screen (AID 1146); settings: luminescence, 4.5 h, higher = more signal, called active from +8 up or from −8 down;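 note: PC12 cells with 6xCRE LacZ reporter stimulated by forskolin 10 µM; beta-galactosidase reporter signal reflecting CREB driven transcription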

z-score, inactive:
CCOC(=O)CCN1C(=O)[C@H]2[C@H]3[C@H](O)[C@H](O)CC(=NOCC=C(C)CCC=C(C)C)[C@H]3CC[C@H]2C1=O 0.462, CCOC(=O)[C@H](Cc1ccccc1)NC(=O)CCC1CC(OC(=O)NCc2cccc3ccccc23)CC2(CCCC(COC(=O)NCCOc3ccccc3)O2)O1 (stereo partly specified) 0.57, CCOC(=O)[C@H](CC(C)C)NC(=O)CCC1CC(OC(=O)NCCc2ccc(F)cc2)CC2(CCCC(COC(=O)NCCCN3CCCC3=O)O2)O1 (stereo partly specified) 0.319, CC(=O)OC[C@H]1O[C@H](CC=NOC(C)CN2CCCCc3nc(C)c(C)cc32)C=C[C@@H]1OC(C)=O (stereo partly specified) 0.278, C#CCCCON=C1[C@H]2CCn3c(=O)n([C@@H](CC)c4ccccc4)c(=O)n3[C@H]2[C@H](O)[C@@H]2O[C@H]12 0.253, CO[C@H]1C[C@@H]2C[C@H](O)CC(CC(=O)O[C@@H](C=CCC(C)C)C[C@@H]3CC[C@H](C)[C@@H](C1)O3)O2 0.405, C=CC[C@@H]1C=C[C@H](ON=C[C@@H](NS(=O)(=O)c2ccc(C)cc2)[C@H](C)C=CCC(=O)OC)[C@@H](CO)O1 0.983, CO[C@H]1COC(=O)CCC[C@H](C)[C@@H](OC)COC(=O)CC=C[C@@H]1C -0.24, O=C(NN=C1C[C@@H](O)[C@@H](O)[C@@H]2[C@@H]3C(=O)N(Cc4ccccc4)C(=O)[C@@H]3CC[C@H]12)OCc1ccccc1 0.401, CCOC(=O)[C@H](CC(C)C)NC(=O)CCC1CC(OC(=O)NCCc2ccc(F)cc2)CC2(CCCC(COC(=O)NCc3cccc4ccccc34)O2)O1 (stereo partly specified) 1.01, CCN1C(=O)[C@H]2[C@H]3[C@H](O)[C@H](O)CC(=NOCC(C)C)[C@H]3CC[C@H]2C1=O 0.13, COC(OC)[C@@H](C)[C@H](OC)[C@@H](C)[C@H](OC)c1ccccc1 0.0401, COC(=O)[C@H](C)NC(=O)CCC1CC(OC(=O)NCc2ccc3c(c2)OCO3)CC2(CCCC(COC(=O)NCc3ccccc3)O2)O1 (stereo partly specified) -0.169, CO[C@@H](C1CCCCC1)[C@@H](C)[C@H](OCc1cccc(Br)c1)[C@@H](C)CO 0.432, CC(C)CON=C1[C@H]2CCn3c(=O)n(C)c(=O)n3[C@H]2[C@H](O)[C@@H]2O[C@H]12 -0.28, C[C@]12CCC3c4ccc(OCC5CO5)cc4CCC3C1CC[C@@H]2O (stereo partly specified) 0.806, CO[C@@H]1C=CCC(=O)N[C@@H](C)C(=O)OC[C@@H](OC)[C@H](C)C=CCC(=O)OC[C@H]1C -0.384, OC[C@H]1O[C@H](C#Cc2ccccc2)C=C[C@@H]1O 0.186, CC(C)[C@@H](OCc1ccccc1)[C@H](C)C=NO[C@H](C)c1cn([C@@H]2COC[C@H]2O)nn1 -0.379, CN1CCc2nc(-c3ccccc3)c(-c3ccccc3)cc2C1 0.0655, O=C1[C@H]2[C@H]3[C@H](O)[C@H](O)CC(=NOC[C@@H](O)COCc4ccco4)[C@@H]3CC[C@H]2C(=O)N1Cc1ccc2c(c1)OCO2 0.506, CCOC(=O)[C@H](CC(C)C)NC(=O)CCC1CC(OC(=O)NCc2ccc3c(c2)OCO3)CC2(CCCC(COC(=O)NCCc3ccccc3OC)O2)O1 (stereo partly specified) 0.101, C[C@@H]1CC[C@H]2C(=O)OC(CN3C(=O)c4ccccc4C3=O)CN2[C@H]1c1ccc(Br)cc1 (stereo partly specified) -0.841, O=C1C=C[C@@H](O)[C@@H]2[C@@H]3C(=O)N(Cc4ccc5c(c4)OCO5)C(=O)[C@@H]3CC[C@@H]12 -0.332, COC(=O)[C@H](C)NC(=O)CCC1CC(OC(=O)NCc2cccc3ccccc23)CC2(CCCC(COC(=O)NCCCN3CCCC3=O)O2)O1 (stereo partly specified) -0.178, CO[C@@H]1COC(=O)[C@H](COCc2ccccc2)NC(=O)CC=C[C@@H](C)[C@H](OC)COC(=O)[C@@H](C)NC(=O)CC=C[C@H]1C -0.803, CON=C(C)CCN1CCCCc2nc(C)c(C)cc21 1.13, C#CCCCON=C1[C@H]2CCn3c(=O)n(Cc4cc5c(cc4Cl)OCO5)c(=O)n3[C@H]2[C@H](O)[C@@H]2O[C@H]12 0.959, C[C@H]1CC[C@H]2C(=O)N[C@H](Cc3ccccc3)C(=O)N2[C@@H]1c1ccccc1 0.901, CC(CCN1CCc2nc(-c3ccccc3)c(-c3ccccc3)cc2C1)=NO[C@H](C)c1cn([C@H](CO)Cc2ccccc2)nn1 1.11, C#CCCCON=C1C[C@@H](O)[C@@H](O)[C@@H]2[C@@H]3C(=O)N(C[C@@H]4CCCO4)C(=O)[C@@H]3CC[C@@H]12 0.305, CCOC(=O)[C@H](CC(C)C)NC(=O)CCC1CC(OC(=O)NCc2ccc3c(c2)OCO3)CC2(CCCC(COC(=O)NCCOC)O2)O1 (stereo partly specified) 0.59, COc1ccc(OC[C@@H](CO)OC)cc1 0.17, COC(=O)[C@@H]1CC[C@H](C)[C@@H](c2ccc(C)cc2)N1C(=O)c1ccc(C=NOC[C@@H](O)[C@H]2O[C@@H]3OC(C)(C)O[C@@H]3[C@H]2O)cc1 0.413, CC(=O)OC[C@H]1O[C@H](CC=NO[C@@H](C)c2cn([C@H](CO)Cc3ccccc3)nn2)C=C[C@@H]1OC(C)=O 0.114, COC(=O)[C@H](C)NC(=O)CCC1CC(OC(=O)NCc2ccc3c(c2)OCO3)CC2(CCCC(COC(=O)NCCC(C)C)O2)O1 (stereo partly specified) -1.22

— PubChem BioAssay
